# Records with an inconclusive call do not appear. Where a call stands in place of a potency, no number is given. Active and inactive are the calls of the source. The call rests on the fitted dose curve; in most records, active means well fitted curve in the direction sought with a large enough effect; inconclusive means small, poorly fitted or top-dose-only effect, or another doubt; inactive means no such curve, though single readings can be large; an effect the other way counts as inactive or inconclusive.
# Columns and labels:
# [1] = qHTS of pediatric cancer cell lines to identify multiple opportunities for drug repurposing: Confirmatory screen for Saos-2 cells (AID 1347127); settings: Saos-2 osteosarcoma cell viability; series mostly up to 45.9 µM; further: nearly all actives have a fitted effect of over 60% in size
# Procedure, shortened: (§1)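 Viability after 48 h compound treatment at 37C, 500-1,000 cells/well, read as ATP luminescence with CellTiter-Glo. Primary screens used 11-point (MIPE, 0.78 nM-46 µM) or 8-point (NPC, 0.59 nM-46 µM) final concentrations; follow-up screens used 11-point dilutions.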
# [2] = qHTS of pediatric cancer cell lines to identify multiple opportunities for drug repurposing: Confirmatory screen for OHS-50 cells (AID 1347128); settings: OHS-50 osteosarcoma cells viability; series mostly up to 45.9 µM;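 further: compound exposure lasted 48 h at 37 degrees C; nearly all actives have a fitted effect of over 55% in size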
# Procedure, shortened: as §1
# [3] = qHTS of pediatric cancer cell lines to identify multiple opportunities for drug repurposing: Confirmatory screen for SK-N-SH cells (AID 1347129); settings: SK-N-SH neuroblastoma cell viability; series mostly up to 46.1 µM;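 further: cells exposed to compound for 48 h before viability read; nearly all actives have a fitted effect of over 60% in size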
# Procedure, shortened: as §1
# [4] = test system: Zika virus NS2B-NS3 protease; assay: Primary screen GU AMC qHTS for Zika virus inhibitors (AID 1347154); settings: Zika NS2B-NS3 unlinked protease, AMC fluorogenic substrate; series mostly up to 54.1 µM; further: nearly all actives have a fitted effect of over 70% in size
# Procedure, shortened: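 Unlinked Zika NS2B hydrophilic domain–NS3 protease complex at 25 nM in 10 mM Tris-HCl pH 8.0, 0.01% Tween 20, with an AMC peptide substrate. Fluorescence change (340/450 nm) over 15 min at room temperature, normalized to controls, fitted to 4-parameter Hill.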
# [5] = molecular target: N-terminal Xaa-Pro-Lys N-methyltransferase 1 (Homo sapiens) (UniProt Q9BV86); assay: qHTS Assay for Inhibitors of N-terminal methyltransferase 1 (NTMT1): LOPAC validation of the NTMT1 SAHH-coupled ThioGlo3 Assay (AID 1347143); settings: recombinant NTMT1, SAHH-coupled ThioGlo3 fluorescence; series mostly up to 114 µM;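 further: SAH from peptide methylation measured as thiol fluorescence via SAHH coupling and ThioGlo3; nearly all actives have a fitted effect of over 70% in size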
# Chain of N-terminal Xaa-Pro-Lys N-methyltransferase 1 (Homo sapiens) (Q9BV86 whole entry, looked up): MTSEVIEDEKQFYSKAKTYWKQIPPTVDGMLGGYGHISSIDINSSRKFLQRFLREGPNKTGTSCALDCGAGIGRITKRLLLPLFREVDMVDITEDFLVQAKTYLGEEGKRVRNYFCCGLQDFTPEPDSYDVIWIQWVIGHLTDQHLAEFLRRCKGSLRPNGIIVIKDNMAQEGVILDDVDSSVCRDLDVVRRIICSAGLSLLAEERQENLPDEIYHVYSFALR
# Procedure, shortened: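 Steps: dispense 125nM NTMT1; pin-transfer test compounds at several concentrations, with 1uM RCC1-6 peptide as control; incubate 1 min; start with reagent holding 100uM SAM, 10uM SAHH, 15uM ThioGlo3; read at 0 and 30 min.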
# [6] = test system: Zika virus NS2B-NS3 protease (unlinked); assay: Optimization of GU AMC qHTS for Zika virus inhibitors: Unlinked NS2B-NS3 protease assay (AID 1347151); settings: recombinant ZIKV NS2B-NS3 protease, fluorogenic AMC substrate; series mostly up to 52.5 µM; further: nearly all actives have a fitted effect of over 80% in size
# Procedure, shortened: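 Noncovalent complex of NS2B hydrophilic domain and NS3 protease domain, 25 nM final, in 10 mM Tris-HCl pH 8.0, 0.01% Tween 20. AMC fluorescence change over 15 min at room temperature was fitted to a 4-parameter Hill equation.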
# [7] = test system: Zika virus NS2B-NS3 protease (linked construct); assay: Confirmatory screen NINDS AMC qHTS for Zika virus inhibitors (AID 1347152); settings: Purified linked NS2B-NS3, AMC substrate fluorescence; further: potency means the concentration at half of the fitted maximal effect; nearly all actives have a fitted effect of over 70% in size
# Procedure, shortened: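 Purified NS2B-NS3 protease with NS2B hydrophilic domain linked to NS3 protease domain by flexible linker, 1 nM final in 10 mM Tris-HCl pH 8.0, 0.01% Tween 20. Compounds preincubated 15 min, room temperature; Bz-Nle-KRR-AMC 10 microM (Km 18.3 µM); 15-min fluorescence change, 4-parameter Hill fit.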
# [8] = test system: Zika virus NS2B-NS3 protease (unlinked complex); assay: Confirmatory screen GU AMC qHTS for Zika virus inhibitors (AID 1347153); settings: Recombinant NS2B-NS3 protease, AMC substrate fluorescence;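 further: enzyme at 25 nM with substrate at 10 µM below its Km of 18.3 µM; potency means the concentration at half of the fitted maximal effect; nearly all actives have a fitted effect of over 70% in size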
# Procedure, shortened: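 Fluorescence change (ex 340/em 450 nm) over 15 min, ~20% substrate conversion, normalized to no-inhibitor and no-enzyme controls, then Hill-fitted. Unlinked protease at 25 nM; AMC peptide 10 µM.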
smiles,measurement,setting,value
C[C@]12CCC(=O)C=C1CC[C@@H]1[C@@H]2CC[C@@]2(C)[C@H]1CC[C@]2(C)O,Potency,[1],inactive
same,Potency,[2],inactive
same,Potency,[3],inactive
same,Potency,[4],inactive
CCCCCCCCCC(=O)O[C@H]1CC[C@H]2[C@@H]3CCC4=CC(=O)CC[C@@H]4[C@H]3CC[C@]12C,Potency,[4],inactive
O=c1[nH]oc2c1CCNC2,outcome,[5],inactive
same,outcome,[6],inactive
same,Potency,[4],inactive
O=C(O)CCCc1ccc(N(CCCl)CCCl)cc1,Potency,[2],inactive
same,Potency,[3],inactive
same,Potency,[4],inactive
O=C(N/N=C/c1ccc([N+](=O)[O-])o1)c1cc([N+](=O)[O-])cc([N+](=O)[O-])c1O,Potency,[1],inactive
same,Potency,[2],inactive
same,Potency,[3],inactive
same,Potency,[4],inactive
O=c1c(C2CC(c3ccc(-c4ccc(Br)cc4)cc3)Cc3ccccc32)c(O)sc2ccccc12 (stereo unspecified),Potency,[7],19.2 µM (active)
same,Potency,[8],12.1 µM (active)
C[C@](O)(CS(=O)(=O)c1ccc(F)cc1)C(=O)Nc1ccc(C#N)c(C(F)(F)F)c1,Potency,[1],inactive
same,Potency,[2],inactive
same,Potency,[3],inactive
same,Potency,[4],inactive
COP(=S)(OC)Oc1ccc(SC)c(C)c1,Potency,[4],inactive
COc1ccc2c(c1OC)C(=O)O[C@H]2[C@@H]1c2cc3c(cc2CCN1C)OCO3,outcome,[5],inactive
same,Potency,[4],inactive
O=P1(N(CCCl)CCCl)NCCCO1 (stereo unspecified),Potency,[1],inactive
same,Potency,[2],inactive
same,Potency,[3],inactive
same,outcome,[6],inactive
same,Potency,[4],inactive
COC(=O)[C@@H](N)CCCN/C(N)=N/[N+](=O)[O-],Potency,[4],inactive
CCCCCN(C)CCC(O)(P(=O)(O)O)P(=O)(O)O,outcome,[5],inactive
same,outcome,[6],inactive
C#C[C@]1(O)CC[C@H]2[C@@H]3CCC4=CC(=O)CC[C@]4(C)[C@H]3CC[C@@]21C,Potency,[4],inactive
CCC1(c2ccc(N)cc2)CCC(=O)NC1=O (stereo unspecified),outcome,[5],inactive
same,outcome,[6],inactive
same,Potency,[4],inactive

# Reference: PubChem BioAssay (NCATS)
